Measured values: PubChem BioAssay (Tox21)
Records with an inconclusive call do not appear. The source made the active and inactive calls. Unless noted, calls follow the shape of the dose curve; as a rule, active = well fitted curve in the direction sought with a large enough effect in the repeat runs; inconclusive = weak or mixed curves; inactive = no such curve, though single readings can be large; an effect the other way counts as inactive or inconclusive.

Experiments:
[1] = qHTS assay to identify small molecule antagonists of the progesterone receptor (PR) signaling pathway - cell viability counter screen (AID 1346798); also: series mostly up to about 92 µM; nearly all actives have a fitted effect of over 50% in size
Procedure, shortened: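 Cytotoxicity read as CellTiter-Glo luminescence (30 min, room temperature) in the same wells as the beta-lactamase readout. HEK293T PR-UAS-bla cells in charcoal-stripped 2% FBS received compound and R5020, then 16 h at 37C, 5% CO2.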

[2] = qHTS assay to identify small molecule antagonists of the TGF-beta/Smad signaling pathway - cell viability counter screen (AID 1346824); also: nearly all actives have a fitted effect of over 50% in size
Procedure, shortened: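 SBE-bla HEK 293T cells, incubated overnight, then compound plus 0.25 ng/mL TGF-beta1 (stock added) for 5 hr at 37 C. Viability was read in the same wells by CellTiter-Glo luminescence after 30 min at room temperature.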

[3] = qHTS assay to identify small molecule agonists of the TGF-beta/Smad signaling pathway - cell viability counter screen (AID 1346829); also: top concentration of the series differs between compounds; nearly all actives have a fitted effect of over 45% in size
Procedure, shortened: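 Same-well cytotoxicity: CellTiter-Glo added after the 2 hr room-temperature beta-lactamase substrate step, luminescence measured 30 min later; cells had 5 hr of compound at 37 C.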

[4] = qHTS assay to identify small molecule agonists of the TGF-beta/Smad signaling pathway (AID 1346859; active = well fitted activation curve with a large enough effect in the signal ratio in the repeat runs, not every such curve was filed as active; the % refers to the signal ratio; also: series mostly up to about 77 µM)
Procedure, shortened: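 Fluorescence (ex 405 nm; em 460 and 530 nm) was read 2 h after LiveBLAzer FRET substrate at RT. The preceding compound treatment of overnight-plated SBE-bla HEK293T cells lasted 5 h at 37 C.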

[5] = target: Thyrotropin-releasing hormone receptor (Homo sapiens) (UniProt P34981); assay: qHTS assay to identify small molecule antagonists of the thyrotropin-releasing hormone receptor (TRHR) signaling pathway (AID 1346877; active = well fitted inhibition curve with a large enough effect in the repeat runs, not every such curve was filed as active; also: series mostly up to about 51 µM)
Procedure, shortened: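 Antagonist mode: after a 5 min room-temperature compound exposure, cells were stimulated with 1 nM (final) TRH. Dye-loaded TRHR-HEK293 cells were used, and calcium-dependent fluorescence was followed for 3 min, with 15-point titrations run in triplicate.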

[6] = target: Thyrotropin-releasing hormone receptor (Homo sapiens) (UniProt P34981); assay: qHTS assay to identify small molecule agonists of the thyrotropin-releasing hormone receptor (TRHR) signaling pathway (AID 1346891; calls by dose curve; also: series mostly up to about 58 µM)
Procedure, shortened: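 Agonist-mode intracellular calcium readout: kinetic fluorescence over 3 min at 1 s intervals after compound addition to TRHR-HEK293 cells (18 h seeded, 2 h dye-loaded at 37 C). Fifteen concentrations, triplicates.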

[7] = Human pregnane X receptor (PXR) small molecule agonists, qHTS cell viability counter screen (AID 1346977); also: nearly all actives have a fitted effect of over 50% in size; also: potency is read from the fitted curve at half-maximal effect
Procedure, shortened: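 Same-well viability read: CellTiter-Fluor added after 23 hr compound exposure, fluorescence measured 1 hr later. Cells were PXR-Luc HepG2 seeded at 2,000/well in 5% charcoal-stripped FBS medium, rested 5 hr before dosing at 37 C.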

[8] = qHTS assay to identify small molecule agonists of the progesterone receptor (PR) signaling pathway - cell viability counter screen (AID 1346799; calls by dose curve; also: nearly all actives have a fitted effect of over 45% in size)
Procedure, shortened: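 Cytotoxicity measured by CellTiter-Glo luminescence (30 min, RT) in the same wells as the PR beta-lactamase agonist read. Those HEK293T cells had 16 h compound treatment at 37 C in 2% charcoal-stripped FBS medium.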

Measured: Potency

Chain of Thyrotropin-releasing hormone receptor (Homo sapiens) (P34981 whole entry, looked up): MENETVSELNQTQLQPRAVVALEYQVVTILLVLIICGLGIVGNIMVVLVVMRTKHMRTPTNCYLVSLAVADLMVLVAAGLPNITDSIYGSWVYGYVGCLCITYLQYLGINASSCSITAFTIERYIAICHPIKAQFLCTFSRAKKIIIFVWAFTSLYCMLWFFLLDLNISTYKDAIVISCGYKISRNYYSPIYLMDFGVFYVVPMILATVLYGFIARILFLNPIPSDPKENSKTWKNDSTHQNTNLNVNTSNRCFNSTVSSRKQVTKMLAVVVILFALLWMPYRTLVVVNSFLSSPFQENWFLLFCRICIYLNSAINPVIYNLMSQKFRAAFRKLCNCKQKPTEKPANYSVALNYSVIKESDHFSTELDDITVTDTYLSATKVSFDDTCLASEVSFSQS

Cc1nn(C)c(Oc2ccccc2)c1/C=N/OCc1ccc(C(=O)OC(C)(C)C)cc1
active: [7] 86.3 nM
not listed: [8]
inactive: all other assays above

C=C(C)C(=O)OCC
inactive: all assays above

Brc1c2ccccc2cc2ccccc12
inactive: [1] | [2] | [3] | [7]

CC(C)(C)OCC1CO1 (stereo not drawn)
not listed: [7]
inactive: all other assays above

ClCCOCCOCCCl
inactive: all assays above

C=CC(=O)OCCOCCOC(=O)C=C
inactive: [3] | [4] | [5] | [6]
